Bioassay records from PubChem.
In the library only some 0.45% were active in any assay of this set; here they are far more common.
FEN1 inhibitor: qHTS Assay for the Inhibitors of Human Flap endonuclease 1 (FEN1); AID 588795, 2011; Recombinant FEN1 flap cleavage, fluorescence, 15 min; P39748; Potency, µM (top dose mostly 114 µM), without a hit: top-dose activity change, negative = inhibition, most hits filed as inhibitors; hit rate 0.35% among 390,000; further: nearly all actives have a fitted effect of over 65% in size
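Quantitative HTS format: each compound was titrated, incubated with 10 nM nuclease for 15 min at room temperature, then challenged with flap substrate at 50 nM final. Signal change over 15 min gave concentration–effect curves.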
Chronic BCR inh: qHTS Assay to Find Inhibitors of Chronic Active B-Cell Receptor Signaling | hit rate 0.05% among 340,000 | ABC-DLBCL IkBa-CBG/CBR reporter, luminescence ratio, 4 h | Potency, µM (highest dose often 46.1 µM), for the others: at the top dose activity change, negative = inhibition, usual class: inhibitors; active means well fitted inhibition curve with a large enough effect in the signal ratio, with a control signal flat, not every such curve was filed as active; inconclusive means small, poorly fitted or top-dose-only effect, or effect the other way, or a change in a side signal; the % refers to the signal ratio;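 further: plate controls were basal doxycycline-induced cells for no effect and cells given 10 µM MG132 for full effect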
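Concentration-response series (up to 46 uM) were applied to TMD8 dual-reporter cells for 4 h at 37C with doxycycline. Green/red ratio, after filter-overlap correction, defined %Activity; red signal alone was normalised to basal cells and zero luminescence.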
Tb PGK inh: qHTS Assay to Find Inhibitors of Phosphoglycerate Kinase; PGK/GAPDH coupled, Kinase-Glo luminescence, 60 min; Phosphoglycerate kinase, glycosomal (Trypanosoma brucei brucei), P07378; AID 602233, 2012; Potency, µM (titrated, usually from 57.5 µM), without a hit: top-dose activity change, negative = inhibition, actives largely listed as inhibitors; hit rate 0.043% among 380,000; further: nearly all actives have a fitted effect of over 60% in size
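Recombinant glycosomal PGK reaction used 1,3-bisphosphoglycerate generated in-well by GAPDH (100nM final) in 100mM TEA pH 7.6, 5mM MgCl2, 0.01% Tween-20. After 60 minutes at room temperature, ATP was read by Kinase-Glo Plus luminescence end-point.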
Pin1 inh: qHTS Assay to Find Inhibitors of Pin1; Pin1 FP peptide displacement, HiFluor488, 10 min; Potency, µM (series often up to 115 µM), for the others: at the highest dose activity, negative = inhibition, actives largely listed as inhibitors; Peptidyl-prolyl cis-trans isomerase NIMA-interacting 1 (Homo sapiens), Q13526; AID 504891, 2011; hit rate 0.009% among 390,000; active means well fitted inhibition curve with a large enough effect in the polarisation, with a control signal flat, not every such curve was filed as active; inconclusive means small, poorly fitted or top-dose-only effect, or effect the other way, or a change in a side signal; inactive means no such curve, though single readings can be large or run the other way; the % refers to the polarisation
B2AR arrestin: qHTS assay of beta-arrestin-biased ligands of beta2-adrenergic receptor; hit rate 0.02% among 330,000; AID 492947, 2010; beta-arrestin recruitment to beta2AR, cell-based reporter; Potency, µM (titrated, usually from 46.1 µM), for inactives: at the highest dose activation, most hits filed as activators;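 further: 0% = DMSO controls and full agonism = EC100 isoproterenol or metaproterenol; nearly all actives have a fitted effect of over 65% in size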
Target sequence (P07550 whole entry, looked up): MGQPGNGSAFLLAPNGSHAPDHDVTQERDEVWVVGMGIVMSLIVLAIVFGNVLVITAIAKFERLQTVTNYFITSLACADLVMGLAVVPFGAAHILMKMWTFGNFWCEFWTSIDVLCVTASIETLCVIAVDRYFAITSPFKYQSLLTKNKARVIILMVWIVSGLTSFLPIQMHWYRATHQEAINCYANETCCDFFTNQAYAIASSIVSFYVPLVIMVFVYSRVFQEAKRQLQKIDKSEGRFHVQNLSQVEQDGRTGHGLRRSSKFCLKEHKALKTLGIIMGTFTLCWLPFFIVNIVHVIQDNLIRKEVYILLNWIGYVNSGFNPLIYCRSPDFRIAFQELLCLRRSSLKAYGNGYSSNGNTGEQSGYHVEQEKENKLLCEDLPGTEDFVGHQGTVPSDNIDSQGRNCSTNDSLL
* hit, by the source's call. Unless noted, the call rests on the fitted dose curve; in most records, active means well fitted curve in the direction sought with a large enough effect; inconclusive means small, poorly fitted or top-dose-only effect, or another doubt; inactive means no such curve, though single readings can be large; an effect the other way counts as inactive or inconclusive. Unless noted, on the % scale 0 is the no-effect control and ±100 the full control effect; potency means the concentration at half of the fitted maximal effect.

How did C#CCOCCOCCOCCNc1nc(N2CCN(C(=O)CCCCCCCCCCNC(=O)[C@H](CCCCN)n3cc(C[C@@H](C)CC)nn3)CC2)nc(N2CCN(C(=O)CCCCCCCCCCNC(=O)[C@@H]([C@H](C)O)n3cc(C)nn3)CC2)n1 do in these assays?
FEN1 inhibitor: 32µM*; Chronic BCR inh: inconclusive; Tb PGK inh: 7%; Pin1 inh: 70%; B2AR arrestin: -1%

Results for C#CCOCCOCCOCCNc1nc(N2CCN(C(=O)CCCCCCCCCCNC(=O)Cn3cc(C[C@@H](C)O)nn3)CC2)nc(N2CCN(C(=O)CCCCCCCCCCNC(=O)[C@@H]([C@H](C)CC)n3cc(CCCCCN)nn3)CC2)n1 ?
FEN1 inhibitor: inconclusive; Chronic BCR inh: -4%; Tb PGK inh: -1%; Pin1 inh: 20%; B2AR arrestin: -1%

Results for N#Cc1nc(Nc2ccc(Br)cc2)nc(NC2CCCC2)n1 ?
Pin1 inh: 17%

How did COc1cccc(S(=O)(=O)N2CCN(S(=O)(=O)c3ccc4c(c3)OCCO4)CC2)c1 do in these assays?
Pin1 inh: -1%

What do the screens show for `Cc1cc2c(s1)c1cnn(Cc3ccc(C#N)cc3)c(=O)c1n2C`?
Pin1 inh: 1%

How did C#CCOCCOCCOCCNc1nc(N2CCN(C(=O)CCCCCCCCCCNC(=O)[C@H](CCCCN)n3cc(C)nn3)CC2)nc(N2CCN(C(=O)CCCCCCCCCCNC(=O)[C@H](CCCN=C(N)N)n3cc(C[C@@H](C)CC)nn3)CC2)n1 do in these assays?
FEN1 inhibitor: 22µM*; Chronic BCR inh: inconclusive; Tb PGK inh: 12%; Pin1 inh: inconclusive; B2AR arrestin: 0%

Results for C#CCOCCOCCOCCNc1nc(N2CCN(C(=O)CCCCCCCCCCNC(=O)[C@H]([C@@H](C)CC)n3cc(CCCCN=C(N)N)nn3)CC2)nc(N2CCN(C(=O)CCCCCCCCCCNC(=O)[C@@H]([C@H](C)O)n3cc(C)nn3)CC2)n1 ?
FEN1 inhibitor: 25µM*; Chronic BCR inh: inconclusive; Tb PGK inh: 14%; Pin1 inh: inconclusive; B2AR arrestin: 0%

What do the screens show for `CN(C)c1ccc(-c2csc(N3CCC(C(N)=O)CC3)n2)cc1`?
Pin1 inh: 15%

Results for C#CCOCCOCCOCCNc1nc(N2CCN(C(=O)CCCCCCCCCCNC(=O)[C@H](CCCCN)n3cc(CCO)nn3)CC2)nc(N2CCN(C(=O)CCCCCCCCCCNC(=O)[C@H](CCCCN)n3cc(C[C@@H](C)CC)nn3)CC2)n1 ?
FEN1 inhibitor: 28µM*; Chronic BCR inh: inconclusive; Tb PGK inh: 6%; Pin1 inh: 51%; B2AR arrestin: 0%

Results for C#CCOCCOCCOCCNc1nc(N2CCN(C(=O)CCCCCCCCCCNC(=O)Cn3cc(CCCCCN)nn3)CC2)nc(N2CCN(C(=O)CCCCCCCCCCNC(=O)Cn3cc(C[C@@H](C)O)nn3)CC2)n1 ?
FEN1 inhibitor: 79µM*; Chronic BCR inh: inconclusive; Tb PGK inh: 9%; Pin1 inh: inconclusive; B2AR arrestin: 0%

How did Cc1cc2c(s1)c1cnn(Cc3ccc(Cl)c(F)c3)c(=O)c1n2C do in these assays?
Pin1 inh: -1%

How did O=C1c2ccccc2C(=O)N1c1ccncc1 do in these assays?
Pin1 inh: 3%

Results for Cc1ccc(NS(=O)(=O)c2ccc(N3CCCC3=O)cc2)cc1C ?
Pin1 inh: 2%

How did C#CCOCCOCCOCCNc1nc(N2CCN(C(=O)CCCCCCCCCCNC(=O)[C@H](CCCCN)n3cc(C)nn3)CC2)nc(N2CCN(C(=O)CCCCCCCCCCNC(=O)[C@@H]([C@H](C)O)n3cc(C)nn3)CC2)n1 do in these assays?
FEN1 inhibitor: inconclusive; Chronic BCR inh: inconclusive; Tb PGK inh: 5%; Pin1 inh: 1%; B2AR arrestin: 0%
